# Compound activity as filed in PubChem.
# In the library only some 1.8% were active in any assay of this set; here they are far more common.
# PME-1 primary: PME-1 (human) inhibition. recombinant PME-1, FP-Rh probe fluorescence polarization. 320,000 tested, 0.53% active. inhibition, % at 5.9 µM. AID 2130. Q9Y570;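 active = inhibition above the campaign mean of all compounds plus 3 SD, cut at about 26% in these data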;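 note: competitive labeling of PME-1 active site by serine hydrolase directed probe; 0% = PME-1 with DMSO and 100% = wells lacking PME-1 enzyme; inhibitors block probe labeling so polarization falls and inhibition rises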
# PAD4 FP inh: PAD4 (human) enzyme inhibition. recombinant PAD4, RCA probe fluorescence polarization. inhibition, % at 6.36 µM. 330,000 tested, 0.41% active. AID 485272;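 active = percent inhibition above a cutoff equal to the mean of all tested compounds plus 3 SD, cut at about 15% in these data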;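 note: 0% = PAD4 with RCA probe and DMSO and 100% = probe without PAD4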
# LYPLA1 counter: blocks human lysophospholipase 1, a PME1 counter-screen; O75608; recombinant LYPLA1, FP-Rh probe fluorescence polarization; inhibition, % at 5.9 µM; 320,000 tested, 0.16% active; AID 2174;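 active = inhibition above the mean of all tested compounds plus 3 SD, set per campaign, cut at about 14% in these data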;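 note: inhibitors block serine hydrolase probe labeling of LYPLA1 so polarization falls; 0% = enzyme with DMSO and 100% = wells lacking LYPLA1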
# Target sequence (O75608 whole entry, looked up): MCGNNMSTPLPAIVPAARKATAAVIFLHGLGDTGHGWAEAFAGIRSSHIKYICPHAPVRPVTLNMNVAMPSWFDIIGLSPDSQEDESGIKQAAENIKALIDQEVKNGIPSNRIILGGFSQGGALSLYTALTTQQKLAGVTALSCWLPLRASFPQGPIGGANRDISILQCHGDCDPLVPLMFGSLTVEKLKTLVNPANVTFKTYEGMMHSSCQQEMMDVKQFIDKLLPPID
# GSTO1 inh: GSTO1 inhibition, counter-screen for RBBP9 inhibitors; AID 1974; inhibition, % at 5.96 µM; P78417; 300,000 tested, 1.1% active; recombinant GSTO1, activity-based probe fluorescence polarization;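 active = inhibition above the campaign mean inhibition plus 3 SD, cut at about 35% in these data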;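 note: 0% = GSTO1-1 with DMSO and 100% = wells lacking GSTO1-1 enzyme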
# Fam108B inh: counter-screen for RBBP9 inhibitors: inhibitors of mouse Fam108B | recombinant Fam108B, FP-Rh probe fluorescence polarization | inhibition, % at 9.51 µM | 300,000 tested, 0.33% active | AID 1947;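 active = inhibition above the screen mean inhibition plus 3 SD, computed separately per campaign, cut at about 18% in these data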;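 note: inhibitors lower polarization as less probe binds the enzyme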
# LYPLA2 counter: counter-screen for PME1 inhibitors: inhibitors of human LYPLA2. 320,000 tested, 0.38% active. inhibition, % at 5.9 µM. recombinant LYPLA2, FP-Rh probe fluorescence polarization. O95372;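 active = inhibition above the screen-wide mean plus 3 SD, limit set per campaign, cut at about 26% in these data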;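 note: 0% = LYPLA2 with DMSO and 100% = wells lacking LYPLA2 enzyme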
# * marks the source's active call; other numbers are inactive results; · = no result shown.
SMILES,PME-1 primary,PAD4 FP inh,LYPLA1 counter,GSTO1 inh,Fam108B inh,LYPLA2 counter
O=C(O)C1=C[C@H](c2ccc(C(F)(F)F)cc2)C[C@H](OCCCCO)O1,0,-1,1,-1,0,2
CC1=NN(c2ccccc2)C(=O)/C1=C\c1cc(C)n(C)c1C,6,2,-2,-2,0,1
Cc1[nH]n(-c2ccccc2)c(=O)c1C(=O)c1cccc(F)c1,0,-10,2,-10,-2,3
COc1ccc(NC(=O)Nc2nnc(N3CCCCC3C)s2)cc1OC (stereo not given),50*,5,-3,7,4,1
COc1ccc(S(=O)(=O)N(CC(=O)NC2CC2)c2ccc(C)cc2)cc1,3,-2,-2,-8,-2,-2
Cn1cccc1/C=C1\SC(=S)N(NC(=O)c2ccccc2O)C1=O,-1,-9,-4,19,1,-5
O=C(COc1ccc2ccccc2c1Br)Nc1ncn[nH]1,1,3,-1,3,-3,-2
CCOc1ccc(S(=O)(=O)N2CCC(C(=O)NCc3ccncc3)CC2)cc1,1,-3,0,0,2,4
Cn1c(SCc2ccc(C#N)cc2Cl)nc2ccccc21,1,2,1,1,-1,2
COc1ccccc1Nc1ccc(N)cc1,0,-1,5,35*,6,9
CSc1ccccc1NC(=O)COC(=O)c1ccccc1O,0,-3,-2,4,0,0
COc1ccc(CCNC(=S)NC(=O)c2cc(OC)c(OC)c(OC)c2)cc1OC,-4,4,-1,2,1,-2
COC/C=C/C1=CC2=CC(=O)C(C)(O)C(=O)C2=CO1 (stereo not given),-3,1,-3,42*,6,2
CC1CCCN(C(=O)c2ccc(S(=O)(=O)N3CCC(c4nc5ccccc5s4)CC3)cc2)C1 (stereo not given),4,6,2,-2,1,2
COc1ccccc1C(=O)NC(=S)Nc1cccc2cc(O)ccc12,31*,-3,-6,-3,5,-6
COc1ccc(-c2cnnc(N/N=C/c3ccc(O)c(O)c3)n2)cc1,29*,-6,-8,33,12,-15
CCc1cccc2c(=O)c(C(=O)NCCN3CCOCC3)c[nH]c12,-2,0,0,0,2,-1
Cc1nnc(NN)n(N)c1=O,-2,2,0,37*,-2,3
COC(=O)c1ccc(N2NC(=O)/C(=C/c3cc(OC)c(O)c(OC)c3)C2=O)cc1,-6,0,0,37*,1,-20
CC1=NN(c2ccccc2C(=O)O)C(=O)C1N=Nc1ccccc1 (stereo not given),16,-5,-3,36*,7,3
O=C(NNC(=O)c1ccccc1F)c1cccc(-n2cccc2)c1,-5,-1,-2,36*,2,-4
CCOC(=O)C(C)On1c(-c2ccccc2)nc2ccc([N+](=O)[O-])cc21 (stereo not given),27*,-1,0,-8,3,8
Cc1ccc(C)c(S(=O)(=O)N2CCN(C(=O)[C@H](Cc3ccccc3)NC(=O)c3ccco3)CC2)c1,·,2,·,·,·,·
Cc1nc2c(c(C)nn2-c2ccccc2)c(C)c1CCC(=O)NCCCOC(C)C,1,-12,-2,-4,-1,3
O=C(O)c1[nH]c2ccccc2c1C(c1cc(Br)ccc1O)c1c(C(=O)O)[nH]c2ccccc12,-1,-3,-1,59*,7,5
CN1CCN(C(=O)c2ccc3c(c2)N(C)C(=O)/C(=C/c2cccc(Cl)c2)S3)CC1,21,-1,1,-16,0,4
O=C(O)c1ccc(-c2ccc(/C=N/Nc3ccc([N+](=O)[O-])cc3)o2)cc1,47*,-8,4,-7,14,24
COc1ccc(-c2cc(-c3c(O)c(OC)c4occc4c3OC)[nH]n2)cc1,33*,0,-5,-4,11,11
COc1ccc(CCNC(=O)Cn2cnc3ccccc3c2=O)cc1OC,-12,-6,-1,5,8,0
